Assay outcomes: PubChem, National Center for Advancing Translational Sciences (NCATS)
An excerpt weighted towards active compounds, which were near 8.8% of everything screened.
LMNA splice mod = changes lamin A minigene splicing in HeLa cells; HeLa LMNA splicing GFP/RFP minigene ratio, 48 h; Potency, µM (titrated, usually from 46.1 µM), usual class: inhibitors; hit rate 0.01% among 200,000; active = well fitted inhibition curve with a large enough effect in the signal ratio, with a control signal flat, not every such curve was filed as active; inconclusive = small, poorly fitted or top-dose-only effect, or effect the other way, or a change in a side signal; the % refers to the signal ratio
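Read-out is the ratio of GFP to DsRed2 object intensity, acquired by 488 nm laser-scanning cytometry on HeLa lamin A-EGFP minigene reporter cells. Compound incubation 48 hrs at 37 °C in Opti-MEM with 2% FBS; DMSO 0.5% final.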
HTT aggregate = inhibitors of mutant huntingtin aggregate formation in PC12 cells; PC12 HttQ103-GFP aggregates, Acumen cytometry, 40 h; Potency, µM (doses to about 46.1 µM), usual class: inhibitors; hit rate 1.1% among 220,000; active = well fitted curve in the direction sought with a large enough effect; inconclusive = small, poorly fitted or top-dose-only effect, or another doubt; inactive = no such curve, though single readings can be large; an effect the other way counts as inactive or inconclusive; also: nearly all actives have a fitted effect of over 60% in size
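Steps: seed 1500 PC12 HTTQ103-GFP cells/well; add tebufenozide, 100 nM final; add compound titration; add ATPLite reagent; quantify GFP aggregates by laser scanning cytometry.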
HTT cytoprotect = cytoprotection in Huntington HTT-Q103 PC12 cell model | hit rate 0.14% among 230,000 | AID 1471 | PC12 HTT-Q103 induced, cytoprotection, ATP luminescence, 40 h | Potency, µM (highest dose often 56.4 µM), most hits filed as activators; active = well fitted curve in the direction sought with a large enough effect; inconclusive = small, poorly fitted or top-dose-only effect, or another doubt; inactive = no such curve, though single readings can be large; an effect the other way counts as inactive or inconclusive; also: nearly all actives have a fitted effect of over 45% in size
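Stable PC12 Q103-GFP cells in serum-supplemented, phenol red-free DMEM; induction by tebufenozide at 100 nM final; compound dose series; cell viability quantified luminescently from ATP.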
HPGD inh = HPGD (human) dehydrogenase inhibition; purified HPGD, NADH fluorescence kinetic, PGE2 substrate; Potency, µM, usual class: inhibitors; hit rate 4.3% among 150,000; AID 894
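NADH formation kinetics: reaction with 30 uM PGE2 and 1 mM NAD+ (final), 20 nM enzyme, Tris-HCl pH 8 with Tween 20, after 15 min compound preincubation at room temperature. Fluorescence change, last versus first of five reads.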
ALDH1A1 block = blocks purified human ALDH1A1 activity; AID 1030; hit rate 7.3% among 220,000; Potency, µM (top dose mostly 75.3 µM), hits mostly inhibitors; Purified ALDH1A1, NADH fluorescence, propionaldehyde substrate; P00352
Target sequence (P00352 whole entry, looked up): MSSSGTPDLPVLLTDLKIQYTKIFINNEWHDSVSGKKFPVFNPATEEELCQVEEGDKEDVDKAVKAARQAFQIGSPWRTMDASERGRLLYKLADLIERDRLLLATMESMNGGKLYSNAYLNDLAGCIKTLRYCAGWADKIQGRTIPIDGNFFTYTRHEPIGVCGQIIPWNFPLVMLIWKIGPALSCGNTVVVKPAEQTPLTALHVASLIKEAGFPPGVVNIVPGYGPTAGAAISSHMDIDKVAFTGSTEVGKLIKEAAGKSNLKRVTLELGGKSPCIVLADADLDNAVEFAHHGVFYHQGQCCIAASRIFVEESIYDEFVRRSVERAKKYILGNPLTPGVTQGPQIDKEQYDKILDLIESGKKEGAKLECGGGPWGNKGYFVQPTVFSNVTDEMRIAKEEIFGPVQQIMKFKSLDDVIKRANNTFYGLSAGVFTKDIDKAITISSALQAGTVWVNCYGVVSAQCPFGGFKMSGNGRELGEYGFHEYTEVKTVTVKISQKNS
A number is an active result; – = inactive; ? = inconclusive; · = no result given; [ ] = dose if it differs, or a comment. Unless noted, calls follow the shape of the dose curve; as a rule, active = well fitted inhibition curve with a large enough effect (not every such curve was filed as active); inconclusive = small, poorly fitted or top-dose-only effect, or another doubt; inactive = no such curve, though single readings can be large or run the other way.

SMILES	LMNA splice mod	HTT aggregate	HTT cytoprotect	HPGD inh	ALDH1A1 block
CCOc1ccc(C(=O)CN2CCN(S(=O)(=O)c3ccc(F)cc3)CC2)cc1	–	–	–	–	20µM
CCCc1nn2c(=O)cc(COC(=O)c3cccc(NC(=O)COc4ccccc4C)c3)nc2s1	–	·	·	·	·
COc1ccccc1Cc1nc2ccccc2nc1SCC(=O)Nc1c(C)cccc1C	–	·	·	·	·
O=C(CSc1nnc(-c2c[nH]c3ccccc23)o1)N1CCCCC1	?	–	–	28µM	?
N=C1c2ccccc2CN1c1ccc(N2CCOCC2)c(S(=O)(=O)Nc2ccc(Cl)cc2)c1	·	–[9.22 µM]	–[10 µM]	·	1.8µM
COCCNC(=O)/C(C#N)=C/c1ccc(O)c([N+](=O)[O-])c1	·	?	–	·	?
CCOC(=O)c1cc(NC(=O)CSCCO)ccc1Cl	–	–	–	–	22µM
CC/C=C/C#N	·	·	–	–	–
CC(C)N(C(=O)/C=C/c1cccc([N+](=O)[O-])c1)C(C)C	·	–[9.22 µM]	–[10 µM]	·	–
O=C(CN1CCOCC1)Nc1ccc(OCc2ccccc2)cc1	–	–	–[10 µM]	–	13µM
NCc1nnn(Cc2ccccc2)c1N	·	·	–[10 µM]	–	–[13.5 µM]
COc1ccc(S(=O)(=O)Nc2cc(C)c(O)c(S(=O)(=O)c3ccccc3)c2)cc1	–	–	–	–	?
CC(C)=C1C2C=CC1C1C(=O)N(c3ccc4c(c3)OCO4)C(=O)C21 (configuration not stated)	–	–	–[10 µM]	–	3.5µM
CCN(CC)S(=O)(=O)c1cc(NS(=O)(=O)c2cc(Cl)ccc2Cl)ccc1C	?	–	–[0.074 µM]	–	16µM
CC(=O)c1ccc(NC(=O)CSc2ccc3nc(-c4ccccc4)cn3n2)cc1	–	·	·	·	·
Cc1ccc(C)n1-c1nc(=S)[nH][nH]1	–	–	–	15.8µM	25.1µM
Nn1c(=O)c2ccccc2n2c(SCc3ccc(C(F)(F)F)cc3)nnc12	–	–	–	11µM	22µM
C=CCN1C(=O)N/C(=C/c2ccc(C)o2)C1=O	–	?	–[10 µM]	–	7.9µM
CCCCC[C@H](O)/C=C\[C@@H]1[C@H](O)CC(=O)[C@@H]1CCCCCCC(=O)O	?	–	–	–	–
Cc1ccc(NC(=O)CN2C(=O)N/C(=C/c3ccc(C)s3)C2=O)cc1	–	–	–[10 µM]	–	–
CC(C)(C)C1=CC=C(C(C)(C)C)C(=O)C1=O	·	–[9.22 µM]	–[10 µM]	·	1.6µM
O=C(c1cccnc1)N1CCN(c2ccc3ccccc3n2)CC1	–[9.22 µM]	–	?	·	?
O=C(N/N=C/c1ccccn1)c1sc2ccccc2c1Cl	·	–[9.22 µM]	–[10 µM]	·	11.2µM
CCOc1ccc(NC(=O)CN2CCN(CC(=O)Nc3ccc4c(c3)OCO4)CC2)cc1	–	–	–	–	?
CN(C)/C=C(\C#N)C(=O)c1cccc(Oc2ccc(Br)cc2)c1	–	–	–	–	–
SMILES	LMNA splice mod	HTT aggregate	HTT cytoprotect	HPGD inh	ALDH1A1 block
CC1(C)CC(=O)C(N=Nc2cc(S(=O)(=O)N3CCOCC3)ccc2Cl)=C(O)C1	·	–[9.22 µM]	–[10 µM]	·	0.1µM
COc1cc(OC)cc(C(=O)NCCc2csc(-c3ccc(C(F)(F)F)cc3)n2)c1	–	·	·	·	·
CCn1c(SCC(=O)Nc2c(C#N)cnn2-c2ccccc2)nnc1-c1cccs1	·	–[9.22 µM]	–[10 µM]	·	·
COc1ccccc1-n1c(SCC(=O)c2ccc(O)cc2O)nc2cc([N+](=O)[O-])ccc21	?	–[9.22 µM]	–[10 µM]	–	–
COc1ccc(NC(=O)COC(=O)CCCc2c[nH]c3ccccc23)cc1	–	–	–	–	8.9µM
CCOC(=O)c1cc(-c2ccccc2)sc1NC(=O)c1ccc(OC)cc1	–	–	–	3.5µM	?
COc1cc(OC)cc(C(=O)NNC(=S)Nc2ccccc2OC)c1	–	–	·	–	22.4µM
COc1ccccc1NS(=O)(=O)c1cc(NC(=O)CNC(=O)c2cc(C)cc(C)c2)ccc1C	?	–	–[10 µM]	–	–
CCCC1=[N+](CC)CCn2c(C)ccc21	–	11.2µM	–[10 µM]	–	–
CCOC(=O)c1cc(-c2csc(Nc3c(C)cc(C)cc3C)n2)on1	·	–[9.22 µM]	–[10 µM]	·	14µM
O=C1C2C3C=CC(C3)C2C(=O)N1c1ccccc1 (configuration not stated)	?	–	–	–	–
O=C(c1cc2cc([N+](=O)[O-])ccc2oc1=O)N1CCN(c2ncccn2)CC1	–	0.71µM	?	–	–
Cc1c(C(=O)c2no[n+]([O-])c2C(=O)c2cnn(C)c2C)cnn1C	?	?	–	–	0.89µM
COc1cccc(C2CC(C(F)(F)F)n3ncc(C(=O)NCc4ccco4)c3N2)c1 (configuration not stated)	–	2.8µM	–[0.074 µM]	20µM	–
CN(C)Cc1nc2c(c(=O)[nH]1)C1(CCCCC1)Cc1ccccc1-2	?	–	–	–	–
CCN(CC)S(=O)(=O)c1cc(NC(=O)CCNC(=O)c2ccccc2Cl)ccc1C	–	–	–[10 µM]	–	–
O=C(NCc1ccco1)C12CN(Cc3ccccc3)CC1C(c1ccc([N+](=O)[O-])cc1)=NO2 (configuration not stated)	–	–	–	–	4µM
CCOC(=O)c1sc(NC(=O)c2ccco2)nc1-c1ccccc1	–	–	–[10 µM]	–	–
CN(C)c1ccc(/C=C2\C(=O)Nc3ccccc32)cc1	28.2µM	·	–	?	7.08µM
CC(=O)N1CCC(N(CCN2CCOCC2)C(=S)Nc2ccc(C)c(C)c2)CC1	–	–	–	·	–
CC(C)C1CC(CCNCc2ccc3c(c2)OCO3)(c2ccccc2)CCO1 (configuration not stated)	·	–[9.22 µM]	–[10 µM]	·	·
COC(=O)c1cc(OC)c(OC)cc1NC(=O)Cc1cccs1	·	–[9.22 µM]	–[10 µM]	·	3.2µM
CC(C)(C)NC(=O)CN(Cc1cccs1)C(=O)c1csnn1	–	–	–[10 µM]	–	–
C#CCOc1ccc(Br)cc1/C=N/O	–	–	–	14µM	–
Cc1cccc(C)c1NC(=S)NC(=O)c1ccc(Br)o1	–	–[9.22 µM]	–	·	?
SMILES	LMNA splice mod	HTT aggregate	HTT cytoprotect	HPGD inh	ALDH1A1 block
S=C(Nc1cccc(Br)c1)c1ccccc1	?	–	·	12.6µM	–
O=C(CCCCC(=O)N1CCN(c2ccccc2)CC1)N1CCN(c2ccccc2)CC1	?	–[9.22 µM]	–	–	–
Brc1ccc(-c2nnc(Cc3ccccc3)o2)cc1	·	–[9.22 µM]	–[10 µM]	·	·
COC(=O)c1cc(=O)nc2sc3ccccc3n12	–	–	–[10 µM]	–	?
Cc1ccccc1C(=O)NCc1nnc(SCC(=O)N2CCN(c3ccccc3)CC2)n1C	–	–	–	–	10µM
CCOC(=O)COc1cccc2c(=O)n(CC(=O)N3CCCc4ccccc43)ccc12	–	–	–[10 µM]	–	?
COc1cccc(C(=O)Nc2cccc(C(=O)NCC(C)C)c2)c1	–	3.2µM	–[10 µM]	–	–
